# Data reported in PubChem BioAssay (EPA / NIEHS).
# Calls of active or inactive are those of the source. Rule for the calls: active = hit-call score of the fitted dose curve at least 0.9, where 1 is the maximum; inactive = score below 0.9.
# Experiments:
# Conditions in all cases: mRNA level, 48 h; actives raise or lower the signal
# [1] = read-out: Tumor necrosis factor receptor superfamily member 6 (Homo sapiens) (UniProt P25445); experiment: LTEA_HepaRG_FAS: Life Technologies and Expression Analysis (LTEA) Assay for Fas cell surface death receptor (FAS) using HepaRG (AID 2283447)
# Outline: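 FAS transcript level was measured by TaqMan qRT-PCR against three housekeeping genes after 48 h chemical exposure. Cells were HepaRG, 0.5% DMSO vehicle, with a top concentration of 100 uM and half-log dilutions over eight points, in duplicate.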
# [2] = read-out: Fatty acid synthase (Homo sapiens) (UniProt P49327); experiment: LTEA_HepaRG_FASN: Life Technologies and Expression Analysis (LTEA) Assay for Fatty Acid Synthase (FASN) using HepaRG (AID 2283448);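 for AC50: differentiated human HepaRG liver cells in serum-free induction medium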
# Outline: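 Transcript-level assay: HepaRG liver cells are treated for 48 h across an eight-point range topping at 100 uM, and FASN mRNA, normalized to three housekeeping genes, is compared with DMSO controls in both directions.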
# [3] = read-out: Cyclin D2 (CCND2), CCND2 (gene 894); experiment: LTEA_HepaRG_CCND2: Life Technologies and Expression Analysis (LTEA) Assay for Cyclin D2 (CCND2) using HepaRG (AID 2283449)
# Outline: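 Read-out is CCND2 mRNA level measured by qRT-PCR in human HepaRG liver cells and normalised to three housekeeping genes. Chemicals were applied for 48 h at up to 100 uM, with gain or loss fitted relative to 0.5% DMSO.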
# [4] = read-out: Cyclin Dependent Kinase Inhibitor 1A (CDKN1A), CDKN1A (gene 1026); experiment: LTEA_HepaRG_CDKN1A: Life Technologies and Expression Analysis (LTEA) Assay for Cyclin Dependent Kinase Inhibitor 1A (CDKN1A) using HepaRG (AID 2283450)
# Outline: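 HepaRG, 48 h dosing, 8-pt half-log series from 100 uM top, 0.5% DMSO vehicle, duplicates. Readout: TaqMan qRT-PCR of CDKN1A transcript, housekeeping-normalized (ACTB, GAPDH, POLR2A). Up/down curve fit relative to DMSO.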
# [5] = read-out: catalase (CAT), CAT (gene 847); experiment: LTEA_HepaRG_CAT: Life Technologies and Expression Analysis (LTEA) Assay for catalase (CAT) using HepaRG (AID 2283452)
# Outline: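 Expression of CAT was quantified by TaqMan qRT-PCR with ACTB/GAPDH/POLR2A normalization after 48 h chemical exposure of HepaRG. Eight-point half-log series, top 100 uM, in 0.5% DMSO; gain or loss fitted against vehicle.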
# [6] = read-out: flavin-containing dimethylaniline monooxygenases 3 (FMO3), FMO3 (gene 2328); experiment: LTEA_HepaRG_FMO3: Life Technologies and Expression Analysis (LTEA) Assay for flavin-containing dimethylaniline monooxygenases 3 (FMO3) using HepaRG (AID 2283453);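 for AC50: differentiated human HepaRG liver cells in serum-free induction medium; FMO3 transcript by TaqMan qRT-PCR normalized to ACTB GAPDH and POLR2A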
# Outline: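 HepaRG, 48 h exposure, 8-pt half-log series from 100 uM, 0.5% DMSO vehicle, duplicates; FMO3 transcript by Fluidigm TaqMan qRT-PCR, housekeeping-normalized; gain/loss fit vs DMSO.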
# [7] = read-out: Cytochrome P450 (CYP1A1), CYP1A1 (gene 1543); experiment: LTEA_HepaRG_CYP1A1: Life Technologies and Expression Analysis (LTEA) Assay for Cytochrome P450 (CYP1A1) using HepaRG (AID 2283454)
# Outline: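 qRT-PCR read-out: CYP1A1 transcript normalized to three housekeeping genes, fitted bidirectionally against 0.5% DMSO vehicle baseline. Human HepaRG cells, 48 h chemical exposure, 8-point half-log series topping at 100 uM.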
# [8] = read-out: CFLAR gene, CFLAR (gene 8837); experiment: LTEA_HepaRG_CFLAR: Life Technologies and Expression Analysis (LTEA) Assay for CFLAR gene using HepaRG (AID 2283455)
# Outline: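 HepaRG, 48 h exposure, 8-pt conc-response (100 uM top, half-log), 0.5% DMSO vehicle, duplicates. CFLAR expression by qRT-PCR; ACTB/GAPDH/POLR2A normalization; gain or loss fit vs DMSO baseline.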
# [9] = read-out: growth arrest and DNA damage 45 (GADD45A), GADD45A (gene 1647); experiment: LTEA_HepaRG_GADD45A: Life Technologies and Expression Analysis (LTEA) Assay for growth arrest and DNA damage 45 (GADD45A) using HepaRG (AID 2283458)
# Outline: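 Human HepaRG liver cells are treated in duplicate for 48 h with chemicals in 0.5% DMSO, highest concentration 100 uM. Expression is read by qRT-PCR and analyzed in both directions against vehicle.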
# [10] = read-out: Forkhead box O3 (FOXO3), FOXO3 (gene 2309); experiment: LTEA_HepaRG_FOXO3: Life Technologies and Expression Analysis (LTEA) Assay for Forkhead box O3 (FOXO3) using HepaRG (AID 2283459)
# Outline: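 HepaRG, 48 h post-dose; 8 conc., half-log from 100 uM, 0.5% DMSO, duplicates; serum-free induction medium. Readout: FOXO3 mRNA, TaqMan qRT-PCR, housekeeping-normalized. Bidirectional curve fit vs DMSO baseline.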
# [11] = read-out: Cyclin D1 (CCND1), CCND1 (gene 595); experiment: LTEA_HepaRG_CCND1: Life Technologies and Expression Analysis (LTEA) Assay for Cyclin D1 (CCND1) using HepaRG (AID 2283451);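 for AC50: differentiated human HepaRG liver cells in serum-free induction medium; TaqMan qRT-PCR transcript level normalised to ACTB GAPDH and POLR2A housekeeping genes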
# Outline: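 qRT-PCR (Fluidigm 96.96 array) read-out of transcript level, housekeeping-normalized (ACTB/GAPDH/POLR2A). HepaRG cells, 48 h chemical exposure, 8-point half-log series from 100 uM, 0.5% DMSO vehicle; gain or loss relative to DMSO baseline.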
# [12] = read-out: Forkhead box O1 (FOXO1), FOXO1 (gene 2308); experiment: LTEA_HepaRG_FOXO1: Life Technologies and Expression Analysis (LTEA) Assay for Forkhead box O1 (FOXO1) using HepaRG (AID 2283456)
# Outline: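 Readout is FOXO1 transcript level by multiplexed qRT-PCR against three housekeeping genes, curve-fitted in both directions relative to 0.5% DMSO vehicle. Human HepaRG cultures received chemicals for 48 h, up to 100 uM in half-log steps.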
# Sequence of Fatty acid synthase (Homo sapiens) (P49327 whole entry, looked up): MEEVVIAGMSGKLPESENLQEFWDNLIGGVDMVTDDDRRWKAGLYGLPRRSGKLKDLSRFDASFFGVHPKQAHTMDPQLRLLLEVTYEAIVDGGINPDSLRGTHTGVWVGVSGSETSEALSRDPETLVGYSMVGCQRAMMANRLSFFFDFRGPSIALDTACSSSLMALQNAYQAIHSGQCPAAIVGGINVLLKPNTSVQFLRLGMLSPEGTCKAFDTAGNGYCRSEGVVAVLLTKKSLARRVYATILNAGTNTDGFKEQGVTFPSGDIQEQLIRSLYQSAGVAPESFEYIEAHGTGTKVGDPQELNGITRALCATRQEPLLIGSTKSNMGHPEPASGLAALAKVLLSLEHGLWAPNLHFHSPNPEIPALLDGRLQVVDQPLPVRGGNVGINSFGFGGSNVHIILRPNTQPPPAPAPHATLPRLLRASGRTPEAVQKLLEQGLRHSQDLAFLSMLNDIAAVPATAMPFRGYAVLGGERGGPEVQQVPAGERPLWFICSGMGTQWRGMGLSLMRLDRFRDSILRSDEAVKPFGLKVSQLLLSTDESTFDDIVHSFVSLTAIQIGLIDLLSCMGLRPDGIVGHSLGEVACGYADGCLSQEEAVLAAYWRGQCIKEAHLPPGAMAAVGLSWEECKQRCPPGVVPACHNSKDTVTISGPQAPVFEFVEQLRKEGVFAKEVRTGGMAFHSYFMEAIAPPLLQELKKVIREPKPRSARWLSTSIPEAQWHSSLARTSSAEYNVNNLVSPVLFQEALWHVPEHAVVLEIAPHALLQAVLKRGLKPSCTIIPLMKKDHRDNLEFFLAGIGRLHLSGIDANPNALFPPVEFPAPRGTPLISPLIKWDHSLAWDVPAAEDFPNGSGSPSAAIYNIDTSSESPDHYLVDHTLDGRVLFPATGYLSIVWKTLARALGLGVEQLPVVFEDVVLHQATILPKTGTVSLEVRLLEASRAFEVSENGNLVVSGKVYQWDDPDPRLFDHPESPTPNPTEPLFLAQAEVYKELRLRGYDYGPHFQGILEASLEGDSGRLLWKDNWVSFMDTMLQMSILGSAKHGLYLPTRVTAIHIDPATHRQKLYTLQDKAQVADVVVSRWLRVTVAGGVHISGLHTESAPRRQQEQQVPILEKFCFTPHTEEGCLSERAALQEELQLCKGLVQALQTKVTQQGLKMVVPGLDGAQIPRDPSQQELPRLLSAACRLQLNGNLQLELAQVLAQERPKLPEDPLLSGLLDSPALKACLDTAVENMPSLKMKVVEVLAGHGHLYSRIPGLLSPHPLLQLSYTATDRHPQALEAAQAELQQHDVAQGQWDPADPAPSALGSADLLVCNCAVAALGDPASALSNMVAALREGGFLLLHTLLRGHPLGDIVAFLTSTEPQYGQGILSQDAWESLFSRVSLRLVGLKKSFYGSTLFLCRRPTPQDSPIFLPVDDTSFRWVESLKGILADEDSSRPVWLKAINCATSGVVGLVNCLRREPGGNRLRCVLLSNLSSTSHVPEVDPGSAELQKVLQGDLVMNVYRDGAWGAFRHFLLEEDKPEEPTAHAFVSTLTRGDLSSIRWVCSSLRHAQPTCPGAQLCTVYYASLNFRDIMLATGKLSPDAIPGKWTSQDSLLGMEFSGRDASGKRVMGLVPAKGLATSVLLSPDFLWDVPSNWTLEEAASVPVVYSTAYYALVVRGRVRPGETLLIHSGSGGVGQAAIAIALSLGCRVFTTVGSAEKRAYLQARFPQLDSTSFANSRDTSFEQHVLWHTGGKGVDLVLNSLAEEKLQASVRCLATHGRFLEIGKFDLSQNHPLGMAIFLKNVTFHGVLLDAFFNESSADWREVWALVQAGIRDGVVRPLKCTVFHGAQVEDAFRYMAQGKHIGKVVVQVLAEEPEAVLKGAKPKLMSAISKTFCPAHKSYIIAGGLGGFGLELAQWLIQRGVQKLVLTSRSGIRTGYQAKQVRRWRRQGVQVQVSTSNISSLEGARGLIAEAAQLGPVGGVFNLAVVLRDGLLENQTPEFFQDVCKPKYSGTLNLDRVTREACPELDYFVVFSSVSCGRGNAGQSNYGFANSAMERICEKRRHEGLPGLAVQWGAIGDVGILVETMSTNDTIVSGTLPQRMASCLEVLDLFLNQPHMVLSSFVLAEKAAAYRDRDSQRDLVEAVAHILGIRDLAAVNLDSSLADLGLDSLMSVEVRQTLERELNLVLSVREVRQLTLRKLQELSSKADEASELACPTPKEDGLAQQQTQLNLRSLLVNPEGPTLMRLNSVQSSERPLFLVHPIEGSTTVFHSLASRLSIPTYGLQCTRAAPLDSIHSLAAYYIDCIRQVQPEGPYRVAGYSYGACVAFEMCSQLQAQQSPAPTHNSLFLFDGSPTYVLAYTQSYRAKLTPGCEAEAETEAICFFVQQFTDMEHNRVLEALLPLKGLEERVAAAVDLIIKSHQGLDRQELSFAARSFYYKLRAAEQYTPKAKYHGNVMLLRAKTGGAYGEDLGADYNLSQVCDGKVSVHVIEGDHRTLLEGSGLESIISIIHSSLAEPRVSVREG
smiles,measurement,setting,value
COc1cc(C=O)cc2c1[C@H](COC(N)=O)[C@]1(OC(C)=O)ON2C[C@H]2[C@@H]1N2C(C)=O,AC50,[1],88.1 µM (active)
same,outcome,[2],inactive
same,AC50,[3],29.6 µM (active)
same,outcome,[4],inactive
same,AC50,[5],0.412 µM (active)
same,AC50,[6],76.5 µM (active)
same,AC50,[7],4.09 µM (active)
same,outcome,[8],inactive
same,AC50,[9],0.579 µM (active)
same,AC50,[10],3.8 µM (active)
CCCCCCCCn1sccc1=O,outcome,[1],inactive
same,AC50,[2],75.1 µM (active)
same,outcome,[4],inactive
same,AC50,[11],83.7 µM (active)
same,AC50,[5],85.6 µM (active)
same,AC50,[6],88.9 µM (active)
same,AC50,[7],32.8 µM (active)
same,AC50,[8],78.9 µM (active)
same,outcome,[9],inactive
same,outcome,[10],inactive
CCC12COCN1COC2,outcome,[1],inactive
same,outcome,[2],inactive
same,outcome,[3],inactive
same,outcome,[4],inactive
same,outcome,[5],inactive
same,outcome,[6],inactive
same,AC50,[7],50 µM (active)
same,outcome,[8],inactive
same,outcome,[9],inactive
same,outcome,[10],inactive
CCCCC(CC)COC(=O)c1ccc(C(=O)OCC(CC)CCCC)c(C(=O)OCC(CC)CCCC)c1 (stereo unspecified),outcome,[1],inactive
same,outcome,[2],inactive
same,outcome,[4],inactive
same,outcome,[5],inactive
same,outcome,[6],inactive
same,AC50,[7],50 µM (active)
same,outcome,[8],inactive
same,outcome,[9],inactive
same,outcome,[10],inactive
Clc1ccc(Cl)c(Cl)c1,outcome,[1],inactive
same,outcome,[2],inactive
same,outcome,[4],inactive
same,outcome,[5],inactive
same,outcome,[6],inactive
same,outcome,[7],inactive
same,AC50,[8],50 µM (active)
same,outcome,[12],inactive
same,AC50,[9],9.92 µM (active)
same,outcome,[10],inactive
ClCCOCCCl,outcome,[1],inactive
same,outcome,[2],inactive
same,outcome,[4],inactive
same,outcome,[11],inactive
same,outcome,[5],inactive
same,outcome,[6],inactive
same,outcome,[7],inactive
same,outcome,[8],inactive
same,outcome,[9],inactive
same,outcome,[10],inactive
O=C(O)C1C2CCC(O2)C1C(=O)O (stereo unspecified),outcome,[1],inactive
same,AC50,[2],84.3 µM (active)
same,outcome,[3],inactive
same,AC50,[4],35.8 µM (active)
same,outcome,[5],inactive
same,AC50,[6],56.4 µM (active)
same,AC50,[7],82.6 µM (active)
same,outcome,[8],inactive
same,outcome,[9],inactive
same,AC50,[10],37.4 µM (active)
O=[N+]([O-])C(Br)(CO)CO,outcome,[1],inactive
same,outcome,[2],inactive
same,outcome,[3],inactive
same,outcome,[4],inactive
same,outcome,[5],inactive
same,outcome,[6],inactive
same,AC50,[7],50 µM (active)
same,outcome,[8],inactive
same,outcome,[9],inactive
same,outcome,[10],inactive
c1ccc(C2CO2)cc1 (stereo unspecified),outcome,[1],inactive
same,outcome,[2],inactive
same,outcome,[3],inactive
same,outcome,[4],inactive
same,outcome,[5],inactive
same,outcome,[6],inactive
same,outcome,[7],inactive
same,outcome,[8],inactive
same,outcome,[12],inactive
same,outcome,[9],inactive
same,outcome,[10],inactive
Clc1ccc(C(c2ccc(Cl)cc2)C(Cl)(Cl)Cl)cc1,outcome,[1],inactive
same,AC50,[2],66.6 µM (active)
same,outcome,[3],inactive
same,outcome,[4],inactive
same,outcome,[5],inactive
same,AC50,[6],88.4 µM (active)
same,AC50,[7],9.54 µM (active)
same,outcome,[8],inactive
same,outcome,[9],inactive
same,outcome,[10],inactive
ClC1=C(Cl)C2(Cl)C3C(Cl)C=CC3C1(Cl)C2(Cl)Cl (stereo unspecified),outcome,[1],inactive
same,outcome,[2],inactive
same,outcome,[3],inactive
same,outcome,[4],inactive
same,outcome,[5],inactive
same,outcome,[6],inactive
same,AC50,[7],18.3 µM (active)
same,outcome,[8],inactive
same,outcome,[12],inactive
same,outcome,[9],inactive
same,outcome,[10],inactive
CCN(CC)CCO,outcome,[1],inactive
same,outcome,[2],inactive
same,outcome,[3],inactive
same,outcome,[4],inactive
same,outcome,[5],inactive
same,outcome,[6],inactive
same,outcome,[7],inactive
same,outcome,[8],inactive
same,outcome,[9],inactive
same,outcome,[10],inactive
O=Cc1ccco1,outcome,[1],inactive
same,outcome,[2],inactive
same,outcome,[4],inactive
same,outcome,[11],inactive
same,outcome,[5],inactive
same,outcome,[6],inactive
same,AC50,[7],50 µM (active)
same,outcome,[8],inactive
same,outcome,[9],inactive
same,outcome,[10],inactive
COC(=O)c1ccccc1N,outcome,[1],inactive
same,outcome,[2],inactive
same,outcome,[3],inactive
same,outcome,[4],inactive
same,outcome,[5],inactive
same,outcome,[6],inactive
same,outcome,[7],inactive
same,outcome,[8],inactive
same,outcome,[9],inactive
same,outcome,[10],inactive
CCNS(=O)(=O)C(F)(F)C(F)(F)C(F)(F)C(F)(F)C(F)(F)C(F)(F)C(F)(F)C(F)(F)F,outcome,[1],inactive
same,AC50,[2],48.2 µM (active)
same,outcome,[4],inactive
same,outcome,[5],inactive
same,AC50,[6],75.9 µM (active)
same,AC50,[7],69.3 µM (active)
same,outcome,[8],inactive
same,outcome,[12],inactive
same,outcome,[9],inactive
same,outcome,[10],inactive
